38 molecules from PubChem BioAssay (Tox21) can be followed below.

Molecules are shown by their SMILES. Inconclusive results are not listed. Unmarked numbers belong to inactive results. Calls of active or inactive are those of the source. Calls come from the whole dose curve; as a rule, active = well fitted inhibition curve with a large enough effect in the repeat runs; inconclusive = weak or mixed curves; inactive = no such curve, though single readings can be large or run the other way.
% is set by controls: 0 for no effect and ±100 for the full control effect; potency is the fitted concentration of half-maximal effect.

Sequence of Cytochrome P450 2C9 (Homo sapiens) (P11712 whole entry, looked up): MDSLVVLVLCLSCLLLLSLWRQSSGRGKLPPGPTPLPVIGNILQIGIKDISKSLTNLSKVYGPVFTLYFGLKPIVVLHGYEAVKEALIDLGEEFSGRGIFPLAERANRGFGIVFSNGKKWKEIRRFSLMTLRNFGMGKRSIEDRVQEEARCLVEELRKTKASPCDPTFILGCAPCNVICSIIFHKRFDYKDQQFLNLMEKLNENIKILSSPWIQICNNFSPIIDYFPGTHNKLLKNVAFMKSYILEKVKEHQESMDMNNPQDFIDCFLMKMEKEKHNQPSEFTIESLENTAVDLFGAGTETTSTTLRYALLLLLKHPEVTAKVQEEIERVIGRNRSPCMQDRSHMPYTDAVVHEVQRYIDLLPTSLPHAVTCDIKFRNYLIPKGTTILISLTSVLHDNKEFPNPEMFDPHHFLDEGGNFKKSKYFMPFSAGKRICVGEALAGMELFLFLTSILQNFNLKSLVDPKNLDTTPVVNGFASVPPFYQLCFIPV

For one assay, the target named is Cytochrome P450 2C19 (Homo sapiens) (UniProt P33261). The assay is described as follows: Cytochrome P450 Family 2 Subfamily C Member 19 (CYP2C19) small molecule antagonists: luciferase reporter qHTS assay (AID 1671197). Note: nearly all actives have a fitted effect of over 65% in size. Conditions: P450-Glo CYP2C19 enzyme, luciferin luminescence, 1 h; series mostly up to 115 µM; activity change, negative = inhibition: at the top concentration. The method, boiled down: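 Light output is proportional to CYP2C19 activity: proluciferin substrate is converted to luciferin, then detected by a luciferin detection reagent that also stops the 1 h, 37C NADPH-driven reaction. Ketoconazole serves as positive control.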
Sequence of Cytochrome P450 2C19 (Homo sapiens) (P33261 whole entry, looked up): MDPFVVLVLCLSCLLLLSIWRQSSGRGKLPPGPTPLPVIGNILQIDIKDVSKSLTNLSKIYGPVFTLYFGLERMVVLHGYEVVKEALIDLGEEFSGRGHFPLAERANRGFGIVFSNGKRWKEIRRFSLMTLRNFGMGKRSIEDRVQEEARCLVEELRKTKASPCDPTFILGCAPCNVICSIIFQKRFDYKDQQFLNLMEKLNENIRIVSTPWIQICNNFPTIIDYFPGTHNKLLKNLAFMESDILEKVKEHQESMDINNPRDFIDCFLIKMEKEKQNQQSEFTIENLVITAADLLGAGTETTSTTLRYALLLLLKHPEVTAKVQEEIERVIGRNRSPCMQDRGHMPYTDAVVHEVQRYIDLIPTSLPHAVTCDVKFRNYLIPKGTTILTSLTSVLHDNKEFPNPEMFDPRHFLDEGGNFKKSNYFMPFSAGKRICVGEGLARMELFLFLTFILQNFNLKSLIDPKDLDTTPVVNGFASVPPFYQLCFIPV
In general terms: In a reporter assay the amount or activity of a reporter protein is the signal.
In the case of `C[C@]12CCC(=O)C=C1CC[C@@H]1[C@@H]2CC[C@@]2(C)[C@H]1CC[C@]2(O)C(=O)CO`, the Potency is 8.71 µM (active).
The same measure, in the same setting: for `O=CCCc1ccccc1` the value was 25.2 µM (active).
For `CN1CCN(c2c(F)cc3c(=O)c(C(=O)O)cn4c3c2SCC4)CC1`, the “activity change, negative = inhibition” value is -6.61% [at 52.9 µM].
As to `CC1=C2[C@H](/C=C(\C)C(=O)O)CC[C@@H](C)[C@H]2CC1`, the Potency is 73.7 µM (active).
In the case of `C=CC(C)(O)CC/C=C(\C)CCC=C(C)C` (configuration not stated), the Potency is 17.8 µM (active).
`C=CCCCCCCCCO`: the “activity change, negative = inhibition” value is 26%.
In the case of `NCCC(O)(P(=O)(O)O)P(=O)(O)O`, the “activity change, negative = inhibition” value was 14.8% [at 52.9 µM].
With `C/C(=N\O)[C@@H](C)NCC(C)(C)CN[C@H](C)/C(C)=N/O`, the “activity change, negative = inhibition” value was 14.8% [at 52.9 µM].
As for `CC(C)OC(C)C`, the “activity change, negative = inhibition” value was -5.22%.
In the case of `C1CSCCS1`, the “activity change, negative = inhibition” value is -19.2%.
For the molecule `CCc1cc(Cl)c(OC)c(C(=O)NC[C@@H]2CCCN2CC)c1O`, the “activity change, negative = inhibition” value is 8.03% [at 52.9 µM].
In the case of `CC1(C)O[C@@H]2C[C@H]3[C@@H]4CCC5=CC(=O)CC[C@]5(C)[C@@]4(F)[C@@H](O)C[C@]3(C)[C@]2(C(=O)CCl)O1`, the Potency was 34.7 µM (active).
As for `CCOC(=O)C1CC(=O)C(=C(O)C2CC2)C(=O)C1` (configuration not stated), the Potency was 71 µM (active).
For the molecule `O=S(=O)(O)C(F)(F)F`, the “activity change, negative = inhibition” value is -22.5%.
For `CCCCCCCCCCCCCCCCOP(=O)([O-])OCC[N+](C)(C)C`, the “activity change, negative = inhibition” value was 11.2% [at 52.9 µM].
On the same count and under the same terms, then `CC1(C)S[C@@H]2[C@H](NC(=O)C(C(=O)O)c3ccccc3)C(=O)N2[C@H]1C(=O)O` (some centres not stated), with 0.0513% [at 52.9 µM].
Take `CC(C)C1=CC2=CC[C@@H]3[C@](C)(CCC[C@@]3(C)C(=O)O)[C@H]2CC1`: the Potency is 35.6 µM (active).
Consider `CCCN(CCC)C(=O)C(CCC(=O)O)NC(=O)c1ccccc1` (configuration not stated), for which the “activity change, negative = inhibition” value is 12.4% [at 52.9 µM].
Still for that read-out and setting: then `O=C(O)c1cccc(Cl)c1Cl`, with -27.6%; and `COC(=O)C(C)O` (configuration not stated), with 18.9%; and `CCCCc1ccc2nc(NC(=O)OC)[nH]c2c1`, with 16.6% [at 52.9 µM].
On to `CCCCCCn1c(=O)c2c(ncn2C)n(C)c1=O`, for which the Potency is 30.9 µM (active).
`O=C(CC(=O)C(F)(F)F)c1ccccc1`: the Potency is 36.1 µM (active).
Still for that read-out and setting: then `CCCCCCCOC(=O)CCC`, with 79.6 µM (active); and `Clc1cccc(-c2cc(Cl)cc(Cl)c2)c1`, with 30.6 µM (active).
Consider `CC(C)S`, for which the “activity change, negative = inhibition” value is -28.6%.
As to `C[C@]12C(=O)OC(=O)[C@H]1[C@H]1C=C[C@@H]2C1`, the “activity change, negative = inhibition” value was 11.2%.
On the same count and under the same terms, for `O=C(CCCl)NCc1ccccc1` the value was -3.94% [at 52.9 µM]; for `C=Cc1ccccc1`, 7.05%.
Regarding `CCOC(=O)COc1ccc2c(c1)CC(NCC(O)c1cccc(Cl)c1)CC2` (configuration not stated), the Potency was 45.2 µM (active).
For `CC1=C(CC(=O)O)c2cc(F)ccc2/C1=C\c1ccc(S(C)(=O)=O)cc1`, the “activity change, negative = inhibition” value is -3.76% [at 52.9 µM].
As to `Cc1cc(S(=O)(=O)O)c(N)cc1Cl`, the Potency is 80.5 µM (active).
As to `Cc1ccc(C)c(N)c1`, the Potency is 7.11 µM (active).
Turning to `O=C(O)[C@@H]1CSCN1`, the “activity change, negative = inhibition” value is 10.6% [at 52.9 µM].
As for `C[C@@H]1CN(c2c(F)c(N)c3c(=O)c(C(=O)O)cn(C4CC4)c3c2F)C[C@H](C)N1`, the activity change, negative = inhibition was 45.2% [at 23.6 µM].
Take `Oc1ccccc1C=NCc1ccccc1`: the “activity change, negative = inhibition” value is -10.1% [at 52.9 µM].
Consider `NCCCN1CCN(CCCN)CC1`, for which the “activity change, negative = inhibition” value is -9.99%.
As for `O=Cc1ccc(O)c(O)c1O`, the “activity change, negative = inhibition” value was -23% [at 52.9 µM].

Another assay addresses Cytochrome P450 2C9 (Homo sapiens) (UniProt P11712). The assay is described as follows: Cytochrome P450 Family 2 Subfamily C Member 9 (CYP2C9) small molecule antagonists: luciferase reporter qHTS assay (AID 1671198). Note: nearly all actives have a fitted effect of over 50% in size. To be noted: P450-Glo CYP2C9 enzyme assay, luciferin luminescence; series mostly up to 53 µM; activity change, negative = inhibition: at the top concentration. The method, boiled down:
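P450-Glo proluciferin substrate with CYP2C9 enzyme; 10 min RT preincubation, then NADPH regeneration 1 h at 37C; luciferin detection reagent 20 min RT, luminescence in relative luminescence units.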
For the molecule `O=CCCc1ccccc1`, the Potency was 35.6 µM (active).
On to `CC1=C2[C@H](/C=C(\C)C(=O)O)CC[C@@H](C)[C@H]2CC1`, for which the Potency was 65.6 µM (active).
For the molecule `C=CC(C)(O)CC/C=C(\C)CCC=C(C)C` (configuration not stated), the Potency was 31.7 µM (active).
As to `NCCC(O)(P(=O)(O)O)P(=O)(O)O`, the “activity change, negative = inhibition” value is -4.6%.
Consider `C/C(=N\O)[C@@H](C)NCC(C)(C)CN[C@H](C)/C(C)=N/O`, for which the “activity change, negative = inhibition” value is 6.33%.
For `CC(C)OC(C)C`, the “activity change, negative = inhibition” value was -0.21% [at 115 µM].
For the molecule `C1CSCCS1`, the “activity change, negative = inhibition” value is -8.02% [at 115 µM].
Regarding `CCc1cc(Cl)c(OC)c(C(=O)NC[C@@H]2CCCN2CC)c1O`, the “activity change, negative = inhibition” value was 5.45%.
As to `CC1(C)O[C@@H]2C[C@H]3[C@@H]4CCC5=CC(=O)CC[C@]5(C)[C@@]4(F)[C@@H](O)C[C@]3(C)[C@]2(C(=O)CCl)O1`, the Potency was 15.5 µM (active).
With `CCCCCCCCCCCCCCCCOP(=O)([O-])OCC[N+](C)(C)C`, the “activity change, negative = inhibition” value was -18.7%.
Take `CC(C)C1=CC2=CC[C@@H]3[C@](C)(CCC[C@@]3(C)C(=O)O)[C@H]2CC1`: the Potency was 28.3 µM (active).
On to `O=C(O)c1cccc(Cl)c1Cl`, for which the “activity change, negative = inhibition” value was -9.17% [at 115 µM].
Still for that read-out and setting: for `COC(=O)C(C)O` (configuration not stated) the value was -1.39% [at 115 µM]; for `CCCCc1ccc2nc(NC(=O)OC)[nH]c2c1`, 9.6%.
For `CCCCCCn1c(=O)c2c(ncn2C)n(C)c1=O`, the “activity change, negative = inhibition” value is -17.4%.
`O=C(CC(=O)C(F)(F)F)c1ccccc1`: the Potency was 32.2 µM (active).
For `CCCCCCCOC(=O)CCC`, the “activity change, negative = inhibition” value is -11.1% [at 115 µM].
Regarding `Clc1cccc(-c2cc(Cl)cc(Cl)c2)c1`, the Potency was 38.5 µM (active).
As for `CC(C)S`, the “activity change, negative = inhibition” value is -10.5% [at 115 µM].
Same read-out and setting: for `C[C@]12C(=O)OC(=O)[C@H]1[C@H]1C=C[C@@H]2C1` the value was 7.03% [at 115 µM].
For `O=C(CCCl)NCc1ccccc1`, the “activity change, negative = inhibition” value is -8.37%.
In the case of `C=Cc1ccccc1`, the “activity change, negative = inhibition” value is 2.75% [at 115 µM].
Turning to `O=C(O)[C@@H]1CSCN1`, the “activity change, negative = inhibition” value is -7.91%.
The same measure, in the same setting: for `C[C@@H]1CN(c2c(F)c(N)c3c(=O)c(C(=O)O)cn(C4CC4)c3c2F)C[C@H](C)N1` the value was 12.9% [at 23.6 µM]; for `Oc1ccccc1C=NCc1ccccc1`, -12.5%; for `NCCCN1CCN(CCCN)CC1`, 6.23% [at 115 µM].

The target in the next assay is Cytochrome P450 1A2 (Homo sapiens) (UniProt P05177). The assay is described as follows: Cytochrome P450 Family 1 Subfamily A Member 2 (CYP1A2) small molecule antagonists: luciferase reporter qHTS assay (AID 1671199). Note: nearly all actives have a fitted effect of over 50% in size. Conditions: P450-Glo CYP1A2 enzyme, luciferin luminescence, 1 h; series mostly up to 53 µM; activity change, negative = inhibition: at the top concentration. The method, boiled down: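 Inhibition of CYP1A2 conversion of proluciferin to luciferin, detected by luminescence. Reaction run 1 h at room temperature with NADPH regeneration after brief compound preincubation.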
Sequence of Cytochrome P450 1A2 (Homo sapiens) (P05177 whole entry, looked up): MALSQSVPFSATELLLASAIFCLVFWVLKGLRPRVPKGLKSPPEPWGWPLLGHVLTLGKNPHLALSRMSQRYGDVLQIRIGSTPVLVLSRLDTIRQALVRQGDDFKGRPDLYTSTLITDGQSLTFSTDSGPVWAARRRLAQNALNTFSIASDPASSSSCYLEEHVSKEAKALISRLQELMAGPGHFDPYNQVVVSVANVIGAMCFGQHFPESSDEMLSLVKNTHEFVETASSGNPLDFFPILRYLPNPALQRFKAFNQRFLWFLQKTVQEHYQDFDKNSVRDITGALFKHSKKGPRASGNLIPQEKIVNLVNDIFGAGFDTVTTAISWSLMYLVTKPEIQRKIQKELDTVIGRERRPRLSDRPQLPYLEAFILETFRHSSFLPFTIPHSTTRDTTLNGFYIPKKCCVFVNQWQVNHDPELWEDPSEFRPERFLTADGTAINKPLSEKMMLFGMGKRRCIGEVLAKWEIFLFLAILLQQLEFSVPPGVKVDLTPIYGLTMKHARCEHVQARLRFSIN
Regarding `C[C@]12CCC(=O)C=C1CC[C@@H]1[C@@H]2CC[C@@]2(C)[C@H]1CC[C@]2(O)C(=O)CO`, the “activity change, negative = inhibition” value was 14.7%.
As for `CN1CCN(c2c(F)cc3c(=O)c(C(=O)O)cn4c3c2SCC4)CC1`, the “activity change, negative = inhibition” value is -1.77%.
As to `CC1=C2[C@H](/C=C(\C)C(=O)O)CC[C@@H](C)[C@H]2CC1`, the Potency is 65.6 µM (active).
Turning to `C=CC(C)(O)CC/C=C(\C)CCC=C(C)C` (configuration not stated), the Potency was 31.7 µM (active).
On the same count and under the same terms, for `C=CCCCCCCCCO` the value was 39.9 µM (active).
Take `NCCC(O)(P(=O)(O)O)P(=O)(O)O`: the Potency is 24.5 µM (active).
As for `C/C(=N\O)[C@@H](C)NCC(C)(C)CN[C@H](C)/C(C)=N/O`, the “activity change, negative = inhibition” value is 7.9%.
Consider `CC(C)OC(C)C`, for which the “activity change, negative = inhibition” value is -13.5% [at 115 µM].
As for `C1CSCCS1`, the “activity change, negative = inhibition” value is -20.4% [at 115 µM].
Turning to `CCc1cc(Cl)c(OC)c(C(=O)NC[C@@H]2CCCN2CC)c1O`, the Potency is 12.9 µM (active).
Turning to `CC1(C)O[C@@H]2C[C@H]3[C@@H]4CCC5=CC(=O)CC[C@]5(C)[C@@]4(F)[C@@H](O)C[C@]3(C)[C@]2(C(=O)CCl)O1`, the “activity change, negative = inhibition” value is 13.6%.
As to `CCOC(=O)C1CC(=O)C(=C(O)C2CC2)C(=O)C1` (configuration not stated), the “activity change, negative = inhibition” value was -16.3% [at 115 µM].
As to `O=S(=O)(O)C(F)(F)F`, the “activity change, negative = inhibition” value was -6.88% [at 115 µM].
With `CC1(C)S[C@@H]2[C@H](NC(=O)C(C(=O)O)c3ccccc3)C(=O)N2[C@H]1C(=O)O` (some centres not stated), the “activity change, negative = inhibition” value was -7.42%.
The same measure, in the same setting: for `CCCN(CCC)C(=O)C(CCC(=O)O)NC(=O)c1ccccc1` (configuration not stated) the value was 13.3%; for `CCCCc1ccc2nc(NC(=O)OC)[nH]c2c1`, -22.4%.
With `CCCCCCn1c(=O)c2c(ncn2C)n(C)c1=O`, the Potency was 15.5 µM (active).
In the case of `Clc1cccc(-c2cc(Cl)cc(Cl)c2)c1`, the Potency is 21.7 µM (active).
Regarding `CC(C)S`, the “activity change, negative = inhibition” value is -24.5% [at 115 µM].
Take `C=Cc1ccccc1`: the “activity change, negative = inhibition” value is -15.8% [at 115 µM].
`CCOC(=O)COc1ccc2c(c1)CC(NCC(O)c1cccc(Cl)c1)CC2` (configuration not stated): the “activity change, negative = inhibition” value was -21.6% [at 115 µM].
As to `CC1=C(CC(=O)O)c2cc(F)ccc2/C1=C\c1ccc(S(C)(=O)=O)cc1`, the Potency was 17.4 µM (active).
As to `Cc1cc(S(=O)(=O)O)c(N)cc1Cl`, the “activity change, negative = inhibition” value is -12.2% [at 115 µM].
In the case of `Cc1ccc(C)c(N)c1`, the Potency was 35.6 µM (active).
Turning to `O=C(O)[C@@H]1CSCN1`, the “activity change, negative = inhibition” value was 12.2%.
As to `C[C@@H]1CN(c2c(F)c(N)c3c(=O)c(C(=O)O)cn(C4CC4)c3c2F)C[C@H](C)N1`, the “activity change, negative = inhibition” value is 15.6% [at 23.6 µM].
Regarding `Oc1ccccc1C=NCc1ccccc1`, the “activity change, negative = inhibition” value is 14.3%.
In the case of `O=Cc1ccc(O)c(O)c1O`, the “activity change, negative = inhibition” value was 8.08%.
